The results in this text go back to the supplement of paper PMC10849652.

Targets with a hit are over-represented here; the source holds about 8,800 in all. About 0.5% of all pairs of compound and target were hits. Unmarked numbers belong to inactive results.

Common to all, as to experiment: log2 fold change, soluble protein after heating vs DMSO (PISA); higher = thermal stabilisation; K562 lysate, 10 uM; active = over 0.2 and 3.5 SD of the protein, either way, in both replicates (recomputed)
Compound in one test: Cc1cn(-c2cc(NC(=O)c3ccc(C)c(Nc4nccc(-c5cccnc5)n4)c3)cc(C(F)(F)F)c2)cn1 [nilotinib]
An outline of the steps:
(§1)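 To prepare the extract, K562 pellets were dounce-homogenised in PBS pH 7.4 with 1 mM MgCl2, giving crude material at 1 mg/mL protein. This was treated with 10 μM compound for 30 min, then heated in aliquots for 3 min over 48°C-58°C before pooling and addition of NP-40 to 0.5% at 4°C. Centrifugation at 21,000xg for 90 min left soluble protein in the supernatant, which TMTpro 16plex LC-MS/MS quantified with equalised channel sums. Results are log-two fold changes in thermal stability compared with solvent controls, from duplicates.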

Compound in test [1]: Cc1nc(Nc2n[nH]c3c2CN(C(=O)N[C@H](CN(C)C)c2ccccc2)C3(C)C)c2sccc2n1
In outline: as §1

Compound in a further test: Cc1nc(Nc2ncc(C(=O)Nc3c(C)cccc3Cl)s2)cc(N2CCN(CCO)CC2)n1 [dasatinib]
In outline:
as §1

Compound in test [2]: Cc1ncc(-c2ccnc(Nc3ccc(S(C)(=O)=O)cc3)n2)n1C(C)C
In outline: as §1

Compound in test [3]: Cn1cc(-c2ccc3c(c2)CCN3C(=O)Cc2cccc(C(F)(F)F)c2)c2c(N)ncnc21
In outline:
as §1

Compound in the next test: Cn1cc(CNCC2CCN(c3ncc(C(=O)NO)cn3)CC2)c2ccccc21 [quisinostat]
An outline of the steps: as §1

Compound in another test: Cn1cncc1[C@@](N)(c1ccc(Cl)cc1)c1ccc2c(c1)c(-c1cccc(Cl)c1)cc(=O)n2C [tipifarnib]
An outline of the steps:
as §1

Compound in test [4]: NC(=O)Nc1cc(-c2cccc(F)c2)sc1C(=O)N[C@H]1CCCNC1
An outline of the steps: as §1

Compound in test [5]: NC(=O)c1cnc(N[C@@H]2CCCC[C@@H]2N)nc1Nc1cccc(-n2nccn2)c1
An outline of the steps:
as §1

Compound in test [6]: NC1(c2ccc(-c3nc4ccn5c(=O)[nH]nc5c4cc3-c3ccccc3)cc2)CCC1
In outline: as §1

Compound in test [7]: NCC(=O)Nc1ccc(-n2nc(C(F)(F)F)cc2-c2ccc3c(ccc4ccccc43)c2)cc1
An outline of the steps: as §1

Compound in another test: O=C(CCCCCCC(=O)Nc1ccccc1)NO [vorinostat]
An outline of the steps:
as §1

Compound in a further test: O=C(O)c1ccc2c(c1)nc(Nc1cccc(Cl)c1)c1ccncc12 [silmitasertib]
An outline of the steps:
as §1

Compound in test [8]: O=C1NC(=O)C(c2cnc3ccccn23)=C1c1cn2c3c(cc(F)cc13)CN(C(=O)N1CCCCC1)CC2
In outline:
as §1

Compound in a further test: c1cn2cc(-c3ccc4cn[nH]c4c3)nc(Nc3ccc(N4CCOCC4)cc3)c2n1 [entospletinib]
An outline of the steps:
as §1

Sequence of UniProt P50995 (P50995 whole entry, looked up): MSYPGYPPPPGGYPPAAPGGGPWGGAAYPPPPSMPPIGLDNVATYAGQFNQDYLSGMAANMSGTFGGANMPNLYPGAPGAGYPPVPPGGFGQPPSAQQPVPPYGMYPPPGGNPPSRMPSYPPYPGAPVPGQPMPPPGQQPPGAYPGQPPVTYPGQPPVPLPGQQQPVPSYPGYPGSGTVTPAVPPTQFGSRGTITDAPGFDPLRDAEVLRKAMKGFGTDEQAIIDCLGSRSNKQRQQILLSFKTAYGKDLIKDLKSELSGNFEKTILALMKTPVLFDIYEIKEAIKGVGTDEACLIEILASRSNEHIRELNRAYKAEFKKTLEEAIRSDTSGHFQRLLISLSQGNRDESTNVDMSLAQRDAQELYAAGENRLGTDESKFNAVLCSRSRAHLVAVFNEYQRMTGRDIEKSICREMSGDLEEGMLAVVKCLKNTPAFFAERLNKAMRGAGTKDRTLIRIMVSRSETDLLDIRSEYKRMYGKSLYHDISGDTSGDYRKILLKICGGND
Sequence of UniProt P27216 (P27216 whole entry, looked up): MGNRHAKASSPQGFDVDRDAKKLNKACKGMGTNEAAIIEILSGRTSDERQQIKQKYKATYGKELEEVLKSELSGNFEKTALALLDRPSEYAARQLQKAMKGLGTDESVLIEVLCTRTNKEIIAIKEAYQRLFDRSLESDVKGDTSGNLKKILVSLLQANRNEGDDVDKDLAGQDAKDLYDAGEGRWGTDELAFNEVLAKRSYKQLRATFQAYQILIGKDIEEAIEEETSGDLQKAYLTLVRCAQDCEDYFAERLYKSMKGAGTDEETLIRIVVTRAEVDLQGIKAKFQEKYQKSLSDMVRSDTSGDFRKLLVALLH
Sequence of UniProt P55263 (P55263 whole entry, looked up): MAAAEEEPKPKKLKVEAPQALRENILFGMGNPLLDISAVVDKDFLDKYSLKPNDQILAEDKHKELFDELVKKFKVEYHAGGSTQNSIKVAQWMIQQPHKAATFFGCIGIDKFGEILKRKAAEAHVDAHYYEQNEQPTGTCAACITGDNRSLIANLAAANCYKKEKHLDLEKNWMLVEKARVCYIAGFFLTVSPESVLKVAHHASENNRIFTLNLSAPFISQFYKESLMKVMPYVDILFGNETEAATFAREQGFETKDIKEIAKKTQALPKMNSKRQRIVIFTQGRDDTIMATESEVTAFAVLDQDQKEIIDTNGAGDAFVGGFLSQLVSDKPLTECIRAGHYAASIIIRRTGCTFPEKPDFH
Sequence of UniProt Q92974 (Q92974 whole entry, looked up): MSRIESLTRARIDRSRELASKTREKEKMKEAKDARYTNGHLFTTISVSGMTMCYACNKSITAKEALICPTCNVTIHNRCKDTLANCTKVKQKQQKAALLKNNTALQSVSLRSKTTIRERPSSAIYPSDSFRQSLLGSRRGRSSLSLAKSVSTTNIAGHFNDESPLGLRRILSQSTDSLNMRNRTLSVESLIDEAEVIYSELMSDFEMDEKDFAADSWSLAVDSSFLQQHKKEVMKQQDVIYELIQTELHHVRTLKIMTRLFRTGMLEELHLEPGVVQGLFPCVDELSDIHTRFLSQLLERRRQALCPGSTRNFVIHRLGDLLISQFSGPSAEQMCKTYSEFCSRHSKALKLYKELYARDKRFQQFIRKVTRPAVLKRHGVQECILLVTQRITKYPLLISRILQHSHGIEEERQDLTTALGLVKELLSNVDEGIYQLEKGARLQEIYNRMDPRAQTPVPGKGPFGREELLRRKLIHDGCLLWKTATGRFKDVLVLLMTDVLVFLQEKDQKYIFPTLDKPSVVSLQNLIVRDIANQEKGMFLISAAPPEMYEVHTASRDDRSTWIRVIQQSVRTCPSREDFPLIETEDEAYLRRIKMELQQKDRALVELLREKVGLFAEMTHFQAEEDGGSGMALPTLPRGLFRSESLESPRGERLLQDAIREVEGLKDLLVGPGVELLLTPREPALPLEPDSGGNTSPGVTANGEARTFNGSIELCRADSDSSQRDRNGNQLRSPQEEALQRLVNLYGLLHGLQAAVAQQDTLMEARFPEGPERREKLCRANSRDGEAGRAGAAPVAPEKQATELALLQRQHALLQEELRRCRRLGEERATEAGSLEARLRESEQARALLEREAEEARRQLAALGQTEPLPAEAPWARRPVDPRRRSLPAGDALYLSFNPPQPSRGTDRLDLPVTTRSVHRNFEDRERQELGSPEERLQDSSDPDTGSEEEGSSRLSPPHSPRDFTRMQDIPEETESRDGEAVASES
Sequence of UniProt Q12797 (Q12797 whole entry, looked up): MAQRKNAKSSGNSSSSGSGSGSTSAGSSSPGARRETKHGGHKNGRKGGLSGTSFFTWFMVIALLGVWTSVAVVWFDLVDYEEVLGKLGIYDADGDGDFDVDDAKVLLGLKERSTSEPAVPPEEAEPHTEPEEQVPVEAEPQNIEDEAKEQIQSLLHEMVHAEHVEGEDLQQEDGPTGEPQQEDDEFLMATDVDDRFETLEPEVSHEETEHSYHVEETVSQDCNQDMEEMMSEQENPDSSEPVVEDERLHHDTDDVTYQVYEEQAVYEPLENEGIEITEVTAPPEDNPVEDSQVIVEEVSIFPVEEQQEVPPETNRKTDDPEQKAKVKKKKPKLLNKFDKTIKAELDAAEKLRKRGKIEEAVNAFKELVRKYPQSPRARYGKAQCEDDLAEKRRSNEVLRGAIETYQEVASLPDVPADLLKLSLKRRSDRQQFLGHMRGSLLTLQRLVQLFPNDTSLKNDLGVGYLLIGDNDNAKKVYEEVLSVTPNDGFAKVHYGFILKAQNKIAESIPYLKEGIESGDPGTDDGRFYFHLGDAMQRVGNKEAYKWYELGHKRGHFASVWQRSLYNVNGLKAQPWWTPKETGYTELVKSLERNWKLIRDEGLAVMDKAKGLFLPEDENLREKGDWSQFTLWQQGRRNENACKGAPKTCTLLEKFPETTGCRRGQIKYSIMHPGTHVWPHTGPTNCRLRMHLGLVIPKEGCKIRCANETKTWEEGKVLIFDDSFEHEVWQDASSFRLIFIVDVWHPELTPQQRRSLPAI

With ADK (UniProt P55263), the log2 fold change with nilotinib is -0.028; in test [1], 0.075; with dasatinib, 0.463; in [2], 0.046; in test [3], -0.005; with quisinostat, -0.062. Also, the log2 fold change was 0.324 in the test with tipifarnib; -0.023 in [4]; -0.015 in test [5]; 0.016 in test [6]; -0.049 in test [7]; -0.052 with vorinostat. Besides, the log2 fold change with silmitasertib is 0.073; in test [8], 0.262; in the test with entospletinib it was -0.027.

Turning to ANXA13 isoform 2 (UniProt P27216), the log2 fold change was -0.001 with nilotinib; 0.005 in test [1]; 0.007 with dasatinib; -0.079 in test [2]; 0.104 in test [3]; -0.022 in the test with quisinostat. Moreover, the log2 fold change was 0.123 with tipifarnib; 0.023 in [4]; 0.032 in test [5]; 0.078 in test [6]; -0.084 in [7]; 0.004 with vorinostat. Moreover, the values for the log2 fold change (in the test with silmitasertib; in test [8]) were 0.024 and 0.02, respectively.

Consider ARHGEF2 (UniProt Q92974), for which the log2 fold change was 0.014 with nilotinib; -0.01 in test [1]; -0.01 in the test with dasatinib; -0.025 in [2]; 0.013 in test [3]; -0.048 in the test with quisinostat. Further, the log2 fold change was -0.04 with tipifarnib; 0.006 in [4]; -0.008 in test [5]; 0.013 in test [6]; 0.042 in test [7]; -0.248 (active) in the test with vorinostat. Besides, the log2 fold change in the test with silmitasertib was -0.029; in [8], 0.007; in the test with entospletinib, 0.

Turning to ASPH (UniProt Q12797), the log2 fold change with nilotinib is -0.033; in test [1] it was -0.025; with dasatinib it was 0.089; in test [2], 0.011; in test [3], -0.019; with quisinostat, -0.02. In addition, the log2 fold change is 0.004 with tipifarnib; -0.005 in test [4]; -0.009 in [5]; -0.013 in [6]; 0 in test [7]; 0.131 with vorinostat. For the same target, the log2 fold change with silmitasertib is -0.008; in test [8] it was 0.029; in the test with entospletinib, -0.016.

With ANXA11 (UniProt P50995), the log2 fold change in the test with nilotinib is 0.014; in [1], -0.017; in the test with dasatinib, -0.033; in test [2], -0.029; in [3], 0.016; with quisinostat, 0.005. Also, the log2 fold change with tipifarnib was -0.011; in test [4] it was -0.002; in test [5], 0.009; in test [6], 0.028; in test [7], -0.003; with vorinostat it was -0.117. The log2 fold change is 0.044 with silmitasertib, -0.018 in [8] and 0.031 in the test with entospletinib.
